For 13 compounds, growth results are on record in PubChem BioAssay (NCI).

The panel holds about 83,000 compounds, 20% with a hit somewhere; the sample as a whole holds those more often.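 Values shown are percent growth following 48 h exposure of cells in 96-well plates to a single concentration of compound; below 10 was considered active.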 A number with no mark means an inactive call. Active and inactive are the calls of the source.

Common to all, as to test: NCI-60 one-dose screen, 48 h (100 = growth as untreated, 0 = no growth, -100 = all killed)
What all share (conditions): 10 µM

The subject of test [1] is DU-145 prostate.
The subject of test [2] is K-562 leukemia.
The subject of test [3] is MALME-3M melanoma.
The test system of test [4] is MDA-MB-231 breast.
Test [5] deals with RXF 393 renal.
Test [6] concerns SF-268 CNS.
For test [7], the system named is SF-295 CNS.
Test [8] relates to SF-539 CNS.
Test [9] relates to UACC-257 melanoma.
Test [10] concerns M14 melanoma.

As for `CN(C)CCCSc1ccccc1NC1=C(Cl)C(=O)C(Nc2ccccc2SCCCN(C)C)=C(Cl)C1=O`, the growth in [1] is 87.4%; in test [2], -18.8% (active); in [3], -28.8% (active); in test [4] it was 44.9%; in test [5] it was 45.8%; in test [6], 43.7%. Moreover, the growth in test [7] was 101%; in test [8], 42.8%; in [9] it was 85%; in test [10] it was 94.7%.

Regarding `COc1ccc(-c2n[nH]nc2-c2cc(OC)c(OC)c(OC)c2)cc1`, the growth is -14.1% (active) in [1]; 8.16% (active) in test [2]; 37.3% in test [3]; 14.8% in test [4]; 33.3% in test [5]; 9.64% (active) in test [6]. For the same compound, the growth in test [7] is 13.7%; in test [8] it was 10.3%; in [9], 69.1%; in test [10], 12.2%.

For the compound `COc1cc(-c2nn(-c3cccc(NC(=O)NCCNS(=O)(=O)c4ccc(Cl)cc4)c3)cc2-c2ccncc2)ccc1Cl`, the growth is 11.5% in test [1]; 2.85% (active) in test [2]; 10.9% in test [3]; -2.68% (active) in test [4]; -13.6% (active) in [5]; 13.1% in test [6]. In addition, the growth was -44.8% (active) in test [7], -38.5% (active) in [8], 33% in [9] and -24.7% (active) in test [10].

On to `NS(=O)(=O)Oc1ccc2c(ccn2C(=O)C23CC4CC(CC(C4)C2)C3)c1`, for which the growth in test [1] was 116%; in test [2] it was 101%; in [3], 115%; in test [4] it was 102%; in test [5], 115%; in test [6], 111%. For the same compound, the growth was 97.8% in test [7], 103% in [8], 102% in test [9] and 112% in test [10].

On to `CCOC(=O)c1cc(C(=O)c2cc(OC)c(OC)c(OC)c2)n2nc(C)ccc12`, for which the growth was 21.1% in [1]; 9.56% (active) in test [2]; 77.9% in [3]; 45.8% in [4]; 33.6% in test [5]; 56.2% in test [6]. Further, the growth is 41% in test [7], 15% in test [8], 55.5% in [9] and 21% in [10].

Turning to `COc1cc(-c2nn(-c3cccc(NC(=O)CN4CCOCC4)c3)cc2-c2cccnc2)ccc1Cl`, the growth is 82.3% in test [1]; 42.2% in [2]; 80.5% in test [3]; 83.1% in [4]; 85.1% in [5]; 85.4% in test [6]. Also, the growth in [7] is 76.8%; in test [8] it was 87%; in test [9], 93.9%; in [10], 61%.

As for `C/C(=N\O)c1ccc(NC(=O)CSc2nnc(-c3ccccc3)n2-c2ccccc2)cc1`, the growth in test [1] is 90.6%; in test [2] it was 95.8%; in test [3], 82.9%; in test [4] it was 67.9%; in test [5], 99.9%; in test [6], 99.8%. Moreover, the growth in test [7] is 92.2%; in test [8], 52.6%; in test [9] it was 94.5%; in test [10], 91.8%.

Regarding `CN(C)CCCOc1cccc(NC2=C(Cl)C(=O)C(Nc3cccc(OCCCN(C)C)c3)=C(Cl)C2=O)c1`, the growth is -97.7% (active) in [1]; -29.7% (active) in test [2]; -74.8% (active) in test [3]; -73.6% (active) in test [4]; -88.8% (active) in test [5]; -62.6% (active) in test [6]. Moreover, the growth was 64.3% in test [7], -77.7% (active) in test [8], -90.1% (active) in test [9] and -75.6% (active) in test [10].

On to `O=C(Nc1nc(-c2ccccc2)nc2c1sc(=S)n2-c1ccccc1)C(F)(F)F`, for which the growth in test [1] was 99.6%; in test [2], 79.4%; in test [3] it was 124%; in test [4] it was 89.7%; in test [5], 98%; in test [6] it was 98.4%. Further, the growth in test [7] was 88.4%; in [8], 96.5%; in test [9], 82.9%; in [10], 101%.

Consider `CC1=CC2C(C(O)CC3(C)C2CC(C)C32OCOC23COCO3)C2(C)C/C(=C/O)C(=O)C=C12` (stereo not given), for which the growth is 44.1% in [1]; 2.43% (active) in test [2]; 15.5% in test [3]; 18% in [4]; 26.1% in test [5]; 24.8% in test [6]. Also, the growth was 79.5% in test [7], 41.5% in test [8], 78.2% in test [9] and 18.7% in test [10].

For `C1CN(CC2CCC(CN3CCOCC3)O2)CCO1` (stereo not given), the growth in test [1] is 111%; in test [2] it was 63.1%; in test [3], -4.36% (active); in test [4], 118%; in test [5], 112%; in test [6], 104%. Besides, the growth is 99.7% in [7], 98% in test [8], 103% in [9] and 95.9% in [10].

As for `O=[N+]([O-])c1cccc(/C=N/NC(=S)NC23CC4CC(CC(C4)C2)C3)c1`, the growth was 83.9% in test [1]; 89.2% in test [2]; 60.1% in [3]; 70.2% in test [4]; 75.9% in test [5]; 77.8% in test [6]. The growth in [7] was 73.3%; in [8], 92.3%; in test [9], 76.4%; in test [10], 89%.

Take `O=C(NCCCNS(=O)(=O)c1ccc(Cl)cc1)Nc1ccc(-n2cc(-c3ccncc3)c(-c3ccc(Cl)c(O)c3)n2)cc1`: the growth is 46.6% in test [1]; 10.1% in [2]; 37.6% in test [3]; -19.3% (active) in [4]; 18.9% in test [5]; 49.1% in test [6]. Further, the growth was 2.43% (active) in test [7], 47.9% in test [8], 33.7% in test [9] and 18.1% in test [10].
